# Assay results: PubChem BioAssay (EPA / NIEHS)
# Records with an inconclusive call do not appear. Calls of active or inactive are those of the source. Rule for the calls: active = hit-call score of the fitted dose curve at least 0.9, where 1 is the maximum; inconclusive = response in the unintended direction; inactive = score below 0.9.
# Columns and labels:
# [1] = target: human Peroxisome Proliferator-activated Receptor alpha (PPARa), PPARA (gene 5465) (UniProt Q07869); experiment: ATG_PPARa_TRANS: Attagene TRANS-FACTORIAL HepG2 Assay for human Peroxisome Proliferator-activated Receptor alpha (PPARa) (AID 2283001);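 for AC50: potency for gain of reporter signal over DMSO so agonist or activator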
# Sequence of human Peroxisome Proliferator-activated Receptor alpha (PPARa), PPARA (gene 5465) (Q07869 whole entry, looked up, the tested form may be a part): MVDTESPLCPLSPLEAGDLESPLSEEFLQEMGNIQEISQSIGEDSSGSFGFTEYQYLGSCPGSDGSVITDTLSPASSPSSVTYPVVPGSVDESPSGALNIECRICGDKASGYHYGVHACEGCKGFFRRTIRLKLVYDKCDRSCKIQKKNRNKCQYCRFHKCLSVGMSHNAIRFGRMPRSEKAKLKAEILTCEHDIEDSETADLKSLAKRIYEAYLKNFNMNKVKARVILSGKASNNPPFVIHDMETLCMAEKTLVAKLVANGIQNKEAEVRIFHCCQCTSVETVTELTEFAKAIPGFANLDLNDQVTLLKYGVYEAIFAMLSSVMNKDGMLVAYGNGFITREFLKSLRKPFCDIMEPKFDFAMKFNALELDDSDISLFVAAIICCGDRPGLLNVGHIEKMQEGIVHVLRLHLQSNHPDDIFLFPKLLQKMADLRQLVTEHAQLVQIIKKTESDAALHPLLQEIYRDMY
# Summary of the method: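 Gain-of-signal endpoint: reporter mRNA induction relative to DMSO, detected by fluorescent RT-PCR and capillary electrophoresis. HepG2 cells transiently carried GAL4-UAS-driven reporter units plus NR-Gal4 fusion; exposure lasted 24 h.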
# [2] = target: Peroxisome proliferator-activated receptor gamma (Homo sapiens) (UniProt P37231); experiment: ATG_PPARg_TRANS: Attagene TRANS-FACTORIAL HepG2 Assay for human Peroxisome Proliferator-activated Receptor-gamma (PPARg) (AID 2283007)
# Sequence of Peroxisome proliferator-activated receptor gamma (Homo sapiens) (P37231 whole entry, looked up, the tested form may be a part): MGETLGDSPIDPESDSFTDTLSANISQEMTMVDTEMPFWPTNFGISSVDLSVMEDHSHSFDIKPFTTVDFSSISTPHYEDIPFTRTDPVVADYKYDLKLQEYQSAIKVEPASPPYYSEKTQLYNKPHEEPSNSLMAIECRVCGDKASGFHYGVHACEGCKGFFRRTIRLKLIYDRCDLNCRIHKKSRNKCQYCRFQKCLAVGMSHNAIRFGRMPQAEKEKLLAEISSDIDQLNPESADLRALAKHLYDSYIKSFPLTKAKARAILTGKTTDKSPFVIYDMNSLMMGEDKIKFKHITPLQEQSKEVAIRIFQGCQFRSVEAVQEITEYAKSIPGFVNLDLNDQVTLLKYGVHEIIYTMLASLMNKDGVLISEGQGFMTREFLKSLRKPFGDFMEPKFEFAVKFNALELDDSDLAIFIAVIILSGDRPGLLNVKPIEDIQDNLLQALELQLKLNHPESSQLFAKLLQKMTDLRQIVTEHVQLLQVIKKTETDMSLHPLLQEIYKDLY
# Summary of the method: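 After 24 h of chemical exposure, transfected HepG2 cells carrying PPARγ-Gal4 chimera reporter constructs are lysed for RNA. Reporter transcripts are measured by RT-PCR and capillary electrophoresis with fluorescent labelling, and gain of signal is fitted versus DMSO.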
# [3] = target: Nuclear receptor subfamily 1 group I member 2 (Homo sapiens) (UniProt O75469); experiment: ATG_PXR_TRANS: Attagene TRANS-FACTORIAL HepG2 Assay for human Pregnane X Receptor (PXR) (AID 2283008)
# Sequence of Nuclear receptor subfamily 1 group I member 2 (Homo sapiens) (O75469 whole entry, looked up, the tested form may be a part): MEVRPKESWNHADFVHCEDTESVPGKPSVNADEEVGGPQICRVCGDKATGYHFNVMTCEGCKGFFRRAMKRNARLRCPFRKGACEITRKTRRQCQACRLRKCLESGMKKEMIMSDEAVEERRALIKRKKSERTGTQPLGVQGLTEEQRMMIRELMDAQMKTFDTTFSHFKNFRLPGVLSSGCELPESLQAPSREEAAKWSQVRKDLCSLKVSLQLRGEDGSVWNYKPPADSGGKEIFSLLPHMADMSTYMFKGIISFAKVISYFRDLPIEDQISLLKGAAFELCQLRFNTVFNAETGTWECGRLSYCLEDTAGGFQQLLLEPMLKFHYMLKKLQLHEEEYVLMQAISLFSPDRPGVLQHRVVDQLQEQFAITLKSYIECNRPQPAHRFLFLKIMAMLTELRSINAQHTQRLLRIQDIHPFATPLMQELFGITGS
# Summary of the method: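 HepG2 cells transiently transfected with GAL4-UAS reporter units and PXR-Gal4 chimera, exposed 24 h. Reporter mRNA quantified by RT-PCR, fluorescent labelling, HpaI digestion and capillary electrophoresis; gain of signal vs DMSO.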
# [4] = target: human Retinoid X Receptor beta (RXRb), RXRB (gene 6257) (UniProt P28702); experiment: ATG_RXRb_TRANS: Attagene TRANS-FACTORIAL HepG2 Assay for human Retinoid X Receptor beta (RXRb) (AID 2283013)
# Sequence of human Retinoid X Receptor beta (RXRb), RXRB (gene 6257) (P28702 whole entry, looked up, the tested form may be a part): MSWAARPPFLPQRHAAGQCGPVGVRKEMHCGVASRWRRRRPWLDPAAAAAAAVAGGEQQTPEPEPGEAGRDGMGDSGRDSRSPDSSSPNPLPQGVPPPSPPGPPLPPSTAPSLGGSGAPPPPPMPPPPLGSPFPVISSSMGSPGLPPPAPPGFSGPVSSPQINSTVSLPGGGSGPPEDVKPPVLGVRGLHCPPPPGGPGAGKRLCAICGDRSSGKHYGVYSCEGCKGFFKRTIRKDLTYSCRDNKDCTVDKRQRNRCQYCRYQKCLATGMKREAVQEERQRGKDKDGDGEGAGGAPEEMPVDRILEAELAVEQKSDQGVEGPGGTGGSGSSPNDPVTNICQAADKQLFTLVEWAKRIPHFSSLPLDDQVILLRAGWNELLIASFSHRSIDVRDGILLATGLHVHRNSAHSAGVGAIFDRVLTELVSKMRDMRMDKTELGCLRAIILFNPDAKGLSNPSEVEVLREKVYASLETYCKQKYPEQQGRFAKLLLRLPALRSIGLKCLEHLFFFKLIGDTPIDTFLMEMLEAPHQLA
# Summary of the method: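 HepG2 cells were transiently transfected with multiplexed GAL4-UAS reporters and a chimeric RXRb-Gal4 construct, then exposed for 24 h. Reporter mRNA was quantified by RT-PCR, FAM labeling, HpaI digestion and capillary electrophoresis; gain of signal was scored against DMSO.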
# [5] = target: human RAR-related Orphan Receptor beta (RORb), RORB (gene 6096) (UniProt Q92753); experiment: ATG_RORb_TRANS: Attagene TRANS-FACTORIAL HepG2 Assay for human RAR-related Orphan Receptor beta (RORb) (AID 2283010)
# Sequence of human RAR-related Orphan Receptor beta (RORb), RORB (gene 6096) (Q92753 whole entry, looked up, the tested form may be a part): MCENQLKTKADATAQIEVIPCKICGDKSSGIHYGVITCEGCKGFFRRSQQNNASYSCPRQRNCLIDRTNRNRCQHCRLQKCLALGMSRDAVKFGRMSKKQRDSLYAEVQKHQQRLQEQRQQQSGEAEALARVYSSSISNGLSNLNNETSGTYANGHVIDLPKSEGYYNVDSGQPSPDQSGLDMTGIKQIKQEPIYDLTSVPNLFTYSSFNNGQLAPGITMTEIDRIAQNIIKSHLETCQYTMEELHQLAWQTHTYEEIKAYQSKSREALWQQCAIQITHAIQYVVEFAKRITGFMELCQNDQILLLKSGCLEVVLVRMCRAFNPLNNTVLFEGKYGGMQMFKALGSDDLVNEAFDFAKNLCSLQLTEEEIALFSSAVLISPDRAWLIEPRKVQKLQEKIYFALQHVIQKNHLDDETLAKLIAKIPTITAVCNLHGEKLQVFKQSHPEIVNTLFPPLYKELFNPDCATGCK
# Summary of the method: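 HepG2 cells transiently transfected with GAL4-UAS reporter units expressing chimeric NR-Gal4 protein; reporter mRNA measured 24 h after dosing by RT-PCR, 6-FAM labelling and capillary electrophoresis. Gain-of-signal fitted relative to DMSO baseline.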
# [6] = target: Retinoic acid receptor RXR-alpha (Homo sapiens) (UniProt P19793); experiment: ATG_RXRa_TRANS: Attagene TRANS-FACTORIAL HepG2 Assay for human Retinoid X Receptor alpha (RXRa) (AID 2283012)
# Sequence of Retinoic acid receptor RXR-alpha (Homo sapiens) (P19793 whole entry, looked up, the tested form may be a part): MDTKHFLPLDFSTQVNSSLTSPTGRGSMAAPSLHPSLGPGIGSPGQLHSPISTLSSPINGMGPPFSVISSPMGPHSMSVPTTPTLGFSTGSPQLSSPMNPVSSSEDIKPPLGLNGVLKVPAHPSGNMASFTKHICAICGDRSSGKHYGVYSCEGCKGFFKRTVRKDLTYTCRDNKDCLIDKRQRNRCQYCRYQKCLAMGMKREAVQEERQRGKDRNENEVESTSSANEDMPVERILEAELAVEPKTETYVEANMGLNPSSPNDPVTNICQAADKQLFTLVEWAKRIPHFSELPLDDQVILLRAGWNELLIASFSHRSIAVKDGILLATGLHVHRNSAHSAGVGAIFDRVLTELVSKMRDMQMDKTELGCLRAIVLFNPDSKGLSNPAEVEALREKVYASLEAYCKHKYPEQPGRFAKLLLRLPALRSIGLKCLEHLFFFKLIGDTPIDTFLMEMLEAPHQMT
# Summary of the method: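 HepG2 cells transiently transfected with GAL4-UAS reporter units and chimeric RXRa-Gal4 protein, treated 24 h. Reporter mRNA measured by RT-PCR, fluorescent labelling, HpaI digestion and capillary electrophoresis. Induction fitted against DMSO.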
# [7] = target: human Thyroid Receptor alpha (THRa1), THRA (gene 7067) (UniProt P10827); experiment: ATG_THRa1_TRANS: Attagene TRANS-FACTORIAL HepG2 Assay for human Thyroid Receptor alpha (THRa1) (AID 2283014)
# Sequence of human Thyroid Receptor alpha (THRa1), THRA (gene 7067) (P10827 whole entry, looked up, the tested form may be a part): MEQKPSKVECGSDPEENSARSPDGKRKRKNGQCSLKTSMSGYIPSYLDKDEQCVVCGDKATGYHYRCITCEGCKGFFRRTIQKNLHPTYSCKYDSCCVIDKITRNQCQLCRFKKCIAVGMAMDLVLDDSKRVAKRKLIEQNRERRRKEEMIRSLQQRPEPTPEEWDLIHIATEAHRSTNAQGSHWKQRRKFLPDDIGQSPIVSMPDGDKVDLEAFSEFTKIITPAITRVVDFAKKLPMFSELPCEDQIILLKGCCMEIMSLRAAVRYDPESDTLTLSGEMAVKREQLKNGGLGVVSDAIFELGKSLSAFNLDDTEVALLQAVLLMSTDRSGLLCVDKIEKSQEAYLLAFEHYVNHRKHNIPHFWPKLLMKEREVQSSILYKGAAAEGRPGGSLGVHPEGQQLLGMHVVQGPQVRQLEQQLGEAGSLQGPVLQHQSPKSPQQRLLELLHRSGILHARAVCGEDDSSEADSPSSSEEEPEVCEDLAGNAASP
# Summary of the method: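 Reporter transcript induction, read by capillary electrophoresis of 6-FAM-labelled RT-PCR products, reflects activity of a transfected THRa1-Gal4 fusion in HepG2 liver cells. Cells were dosed for 24 h; activity was fitted in the positive direction against DMSO.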
# [8] = target: human RAR-related Orphan Receptor gamma (RORg), RORC (gene 6097) (UniProt P51449); experiment: ATG_RORg_TRANS: Attagene TRANS-FACTORIAL HepG2 Assay for human RAR-related Orphan Receptor gamma (RORg) (AID 2283011)
# Sequence of human RAR-related Orphan Receptor gamma (RORg), RORC (gene 6097) (P51449 whole entry, looked up, the tested form may be a part): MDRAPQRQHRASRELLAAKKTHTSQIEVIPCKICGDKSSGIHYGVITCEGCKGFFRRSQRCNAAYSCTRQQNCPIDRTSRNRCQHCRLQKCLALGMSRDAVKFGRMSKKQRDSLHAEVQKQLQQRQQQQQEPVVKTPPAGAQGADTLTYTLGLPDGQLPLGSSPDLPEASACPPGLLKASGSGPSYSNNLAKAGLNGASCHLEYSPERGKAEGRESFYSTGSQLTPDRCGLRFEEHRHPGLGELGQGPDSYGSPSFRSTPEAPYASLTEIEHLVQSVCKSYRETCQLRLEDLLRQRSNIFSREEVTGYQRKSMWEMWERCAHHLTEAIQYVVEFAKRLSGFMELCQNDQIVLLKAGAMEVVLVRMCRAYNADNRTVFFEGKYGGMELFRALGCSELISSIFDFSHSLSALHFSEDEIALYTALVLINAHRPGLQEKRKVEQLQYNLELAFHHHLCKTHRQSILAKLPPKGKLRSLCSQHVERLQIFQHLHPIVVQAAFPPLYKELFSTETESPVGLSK
# Summary of the method: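 First, HepG2 liver cells were transfected with GAL4-UAS-driven reporter constructs and the RORg-Gal4 fusion. Next, they were treated with chemical for 24 h. Finally, reporter mRNA was quantified by RT-PCR and capillary electrophoresis, with upward activity fitted against DMSO.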
# [9] = target: Retinoic acid receptor alpha (Homo sapiens) (UniProt P10276); experiment: ATG_RARa_TRANS: Attagene TRANS-FACTORIAL HepG2 Assay for human Retinoic Acid Receptor alpha (RARa) (AID 2283005)
# Sequence of Retinoic acid receptor alpha (Homo sapiens) (P10276 whole entry, looked up, the tested form may be a part): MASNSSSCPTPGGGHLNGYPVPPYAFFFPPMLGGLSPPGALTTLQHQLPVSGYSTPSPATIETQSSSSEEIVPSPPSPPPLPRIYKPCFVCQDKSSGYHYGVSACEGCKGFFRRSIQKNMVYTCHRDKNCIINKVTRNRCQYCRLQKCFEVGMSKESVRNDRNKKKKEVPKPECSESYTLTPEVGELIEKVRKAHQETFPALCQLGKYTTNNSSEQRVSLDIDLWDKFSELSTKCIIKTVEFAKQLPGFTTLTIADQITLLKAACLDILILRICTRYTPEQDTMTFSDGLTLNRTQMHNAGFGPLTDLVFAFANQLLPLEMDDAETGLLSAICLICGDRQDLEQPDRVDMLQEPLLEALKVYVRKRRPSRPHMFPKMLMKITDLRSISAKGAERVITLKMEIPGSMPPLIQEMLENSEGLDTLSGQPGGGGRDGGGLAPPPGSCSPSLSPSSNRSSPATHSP
# Summary of the method: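 HepG2 cells transiently transfected with multiple reporter units expressing chimeric RARα-GAL4 fusion, with GAL4-UAS-driven reporters. After 24 h compound exposure, reporter mRNA induction quantified by RT-PCR and capillary electrophoresis with fluorescent labeling; gain-of-signal fitted relative to DMSO control.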
# [10] = target: human Retinoic Acid Receptor beta (RARb), RARB (gene 5915) (UniProt P10826); experiment: ATG_RARb_TRANS: Attagene TRANS-FACTORIAL HepG2 Assay for human Retinoic Acid Receptor beta (AID 2283004)
# Sequence of human Retinoic Acid Receptor beta (RARb), RARB (gene 5915) (P10826 whole entry, looked up): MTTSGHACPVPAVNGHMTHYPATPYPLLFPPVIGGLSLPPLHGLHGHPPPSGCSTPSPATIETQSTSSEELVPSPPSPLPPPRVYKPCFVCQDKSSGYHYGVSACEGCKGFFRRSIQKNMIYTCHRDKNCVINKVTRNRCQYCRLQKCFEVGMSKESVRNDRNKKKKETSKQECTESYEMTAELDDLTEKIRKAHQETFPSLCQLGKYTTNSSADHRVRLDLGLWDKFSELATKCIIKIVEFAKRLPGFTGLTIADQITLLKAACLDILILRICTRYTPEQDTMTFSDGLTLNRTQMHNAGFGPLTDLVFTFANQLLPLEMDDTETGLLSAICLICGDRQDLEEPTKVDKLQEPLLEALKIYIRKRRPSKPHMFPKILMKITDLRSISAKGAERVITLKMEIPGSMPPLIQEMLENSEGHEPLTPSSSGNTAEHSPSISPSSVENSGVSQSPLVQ
# Summary of the method: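 Transient transfection of HepG2 with multiple reporter units → chemical dosing, 24 h → total RNA isolation → RT with oligo(dT) → reporter-specific PCR, 6-FAM primer extension, HpaI digest → capillary electrophoresis. Positive direction vs DMSO control.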
smiles,measurement,setting,value
O=C1O[C@@H]2[C@@H](O)[C@H](O)O[C@@H]2[C@H]1O,outcome,[1],inactive
same,outcome,[2],inactive
same,outcome,[3],inactive
same,outcome,[4],inactive
C=CC(=O)NCOCC(C)C,outcome,[1],inactive
same,outcome,[2],inactive
same,outcome,[3],inactive
COc1nc(C)nc(N)n1,outcome,[1],inactive
same,outcome,[2],inactive
same,outcome,[3],inactive
same,outcome,[5],inactive
same,outcome,[6],inactive
same,outcome,[4],inactive
same,outcome,[7],inactive
Nc1nc2ccc([N+](=O)[O-])cc2s1,outcome,[1],inactive
same,AC50,[2],29.7 µM (active)
same,outcome,[3],inactive
same,outcome,[6],inactive
same,outcome,[4],inactive
same,outcome,[7],inactive
CCCC(C)C=O (configuration not stated),outcome,[1],inactive
same,outcome,[2],inactive
same,outcome,[3],inactive
same,outcome,[5],inactive
same,outcome,[8],inactive
same,outcome,[6],inactive
same,outcome,[4],inactive
CCCCCC(=O)OCCc1ccccc1,outcome,[1],inactive
same,outcome,[2],inactive
same,outcome,[3],inactive
same,outcome,[8],inactive
same,outcome,[4],inactive
same,outcome,[7],inactive
CC(C)=CCCC(C)CC=O (configuration not stated),outcome,[1],inactive
same,outcome,[2],inactive
same,outcome,[3],inactive
same,outcome,[5],inactive
same,outcome,[4],inactive
same,outcome,[7],inactive
CCCCCC=CCC(=O)OC,outcome,[1],inactive
same,AC50,[2],75.4 µM (active)
same,outcome,[3],inactive
same,outcome,[5],inactive
same,outcome,[6],inactive
C/C=C(\C)C(=O)OCc1ccccc1,outcome,[1],inactive
same,outcome,[2],inactive
same,outcome,[3],inactive
same,outcome,[8],inactive
same,outcome,[6],inactive
same,outcome,[4],inactive
same,outcome,[7],inactive
CSc1nnc(C(C)(C)C)c(=O)[nH]1,outcome,[1],inactive
same,outcome,[2],inactive
same,outcome,[3],inactive
same,outcome,[8],inactive
same,outcome,[6],inactive
C=C(C)C1CCC(C)CC1O (configuration not stated),outcome,[1],inactive
same,outcome,[2],inactive
same,outcome,[3],inactive
same,outcome,[6],inactive
C=C(C)C(=O)Nc1ccc(Cl)c(Cl)c1,outcome,[1],inactive
same,AC50,[2],18.4 µM (active)
same,AC50,[3],7.08 µM (active)
same,outcome,[5],inactive
same,AC50,[4],41 µM (active)
same,outcome,[7],inactive
CCCCCCCCCCCCCC(=O)O,AC50,[1],27.9 µM (active)
same,outcome,[2],inactive
same,outcome,[3],inactive
same,outcome,[6],inactive
same,AC50,[4],69.7 µM (active)
same,outcome,[7],inactive
C=C(C)C(=O)O,outcome,[1],inactive
same,outcome,[2],inactive
CC(CN1c2ccccc2Sc2ccccc21)N(C)C (configuration not stated),outcome,[1],inactive
same,AC50,[2],47.8 µM (active)
same,AC50,[3],6.83 µM (active)
same,outcome,[6],inactive
same,outcome,[7],inactive
O=C(O)Cc1cccc2ccccc12,outcome,[1],inactive
same,AC50,[2],69 µM (active)
same,outcome,[3],inactive
same,outcome,[5],inactive
same,outcome,[8],inactive
same,outcome,[4],inactive
COCCCOc1ccnc(CS(=O)c2nc3ccccc3[nH]2)c1C (configuration not stated),outcome,[1],inactive
same,outcome,[9],inactive
same,AC50,[2],31.3 µM (active)
same,AC50,[3],4.77 µM (active)
same,outcome,[6],inactive
same,outcome,[4],inactive
same,AC50,[7],100 µM (active)
CC(C)CCCCCCCOC(=O)c1ccc(C(=O)OCCCCCCCC(C)C)c(C(=O)OCCCCCCCC(C)C)c1,outcome,[1],inactive
same,outcome,[2],inactive
same,outcome,[3],inactive
same,outcome,[5],inactive
same,outcome,[8],inactive
NC(N)=NC(=O)c1nc(Cl)c(N)nc1N,outcome,[1],inactive
same,outcome,[2],inactive
same,outcome,[3],inactive
same,outcome,[5],inactive
same,outcome,[6],inactive
same,outcome,[7],inactive
C=C(C)C(=O)OCCOC(=O)CC(C)=O,outcome,[1],inactive
same,outcome,[2],inactive
same,outcome,[3],inactive
same,outcome,[5],inactive
same,outcome,[4],inactive
CCCC(=O)c1cc(O)c(O)cc1O,outcome,[1],inactive
same,outcome,[2],inactive
same,outcome,[3],inactive
same,outcome,[8],inactive
CC(C)=CCC[C@H](C)CC=O,outcome,[1],inactive
same,outcome,[2],inactive
same,outcome,[3],inactive
same,outcome,[6],inactive
same,outcome,[4],inactive
same,outcome,[7],inactive
C=CC(=O)OCCn1c(=O)n(CCOC(=O)C=C)c(=O)n(CCOC(=O)C=C)c1=O,AC50,[1],8.62 µM (active)
same,AC50,[2],8.83 µM (active)
same,outcome,[3],inactive
same,outcome,[8],inactive
same,outcome,[6],inactive
same,outcome,[7],inactive
COc1ccc(OC)c(OC)c1,outcome,[1],inactive
same,outcome,[2],inactive
same,outcome,[3],inactive
same,outcome,[8],inactive
same,outcome,[6],inactive
same,outcome,[7],inactive
O=C(O)CCCCC1CCSS1 (configuration not stated),outcome,[1],inactive
same,outcome,[2],inactive
same,outcome,[3],inactive
same,outcome,[5],inactive
same,outcome,[8],inactive
NCCCCCCN,outcome,[1],inactive
same,outcome,[10],inactive
same,outcome,[2],inactive
same,outcome,[3],inactive
same,outcome,[8],inactive
same,outcome,[6],inactive
CCCCc1ccc(N)cc1,AC50,[1],38.7 µM (active)
same,outcome,[2],inactive
same,outcome,[3],inactive
same,outcome,[5],inactive
same,outcome,[6],inactive
CCC(C)CCCC(C)(C)O (configuration not stated),outcome,[1],inactive
same,outcome,[10],inactive
same,outcome,[2],inactive
same,outcome,[3],inactive
same,outcome,[5],inactive
same,outcome,[8],inactive
same,outcome,[4],inactive
same,outcome,[7],inactive
CC(C)=CCCC(C)=CCCC(C)=CCO,outcome,[1],inactive
same,outcome,[10],inactive
same,AC50,[2],39.9 µM (active)
same,AC50,[3],10.2 µM (active)
same,AC50,[6],100 µM (active)
same,AC50,[4],28.1 µM (active)
O=C1CCc2ccccc2O1,outcome,[1],inactive
same,outcome,[2],inactive
same,outcome,[3],inactive
same,outcome,[6],inactive
same,outcome,[4],inactive
CCCC[n+]1ccccc1,outcome,[1],inactive
same,outcome,[10],inactive
same,outcome,[9],inactive
same,outcome,[3],inactive
same,outcome,[5],inactive
same,outcome,[4],inactive
O=S(=O)(O)NC1CCCCC1,outcome,[1],inactive
same,outcome,[10],inactive
same,outcome,[2],inactive
same,outcome,[3],inactive
same,outcome,[7],inactive
